Bioassay records from PubChem.
A selection: hits, their analogues and other compounds. The true share with any hit is near 7.3%.
KinaseGlo FLuc – Counterscreen for Luciferase (Kinase-Glo TM) Inhibition; Kinase-Glo luciferase, ATP luminescence, 8 min; Potency, µM (titrated, usually from 38.3 µM), without a hit: at the highest dose activity change, negative = inhibition, actives largely listed as inhibitors; 200,000 compounds, 0.28% hits; AID 1379, 2008; note: % is set by controls: 0 for no effect and ±100 for the full control effect; nearly all actives have a fitted effect of over 60% in size
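Inhibition of Kinase-Glo luciferase light generation was assessed at 10 uM ATP in pH 7.2 imidazole buffer, with luminescence measured after eight minutes at ambient temperature.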
Rab9 promoter act – qHTS Assay for Rab9 Promoter Activators | Huh7 Rab9 promoter-luciferase reporter, luminescence, 24 h | Potency, µM (doses to about 9.22 µM), inactives show top-dose activation, negative = inhibition, actives largely listed as activators | 320,000 compounds, 2.8% hits; note: % of control where 0% means no effect; nearly all actives have a fitted effect of over 60% in size
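Huh7 cells stably carrying a Rab9 promoter-luciferase reporter, 1500 cells per well in OP-MEM I with 10% FBS, treated with compound 24 hours at 37C. Luciferase activity read by luminescence after 10 minutes with Amplite reagent.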
ELG1 genotoxic – qHTS screen for small molecules that induce genotoxicity in human embryonic kidney (HEK293T) cells expressing luciferase-tagged ELG1 | HEK293T ELG1-luciferase reporter, luminescence, 16 h | Potency, µM (series often up to 46 µM), for inactives: at the top dose activity change, positive = activation, most hits filed as activators | 330,000 compounds, 1.3% hits; note: % of control where 0% means no effect; nearly all actives have a fitted effect of over 60% in size
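Quantitative HTS format in 1536-well plates. HEK293T ELG1-luciferase reporter cells receive test compound and are incubated 16 hr at 37 °C, 5% CO2; ONE-Glo added, 30 min room temperature, then luminescence read.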
FLuc modulator – qHTS profiling assay for firefly luciferase inhibitor/activator using purifed enzyme and Km concentrations of substrates (counterscreen for miR-21 project). Luciferin 4-monooxygenase (Photinus pyralis), P08659. purified FLuc, Km substrates, luminescence inhibition. Potency, µM (highest dose often 57.5 µM), for inactives: top-dose activity change, negative = inhibition, usual class: inhibitors. 360,000 compounds, 6.9% hits. AID 588342, 2011;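 note: plate controls were vehicle for no effect and reference inhibitor for full effect; nearly all actives have a fitted effect of over 55% in size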
Target sequence (P08659 whole entry, looked up): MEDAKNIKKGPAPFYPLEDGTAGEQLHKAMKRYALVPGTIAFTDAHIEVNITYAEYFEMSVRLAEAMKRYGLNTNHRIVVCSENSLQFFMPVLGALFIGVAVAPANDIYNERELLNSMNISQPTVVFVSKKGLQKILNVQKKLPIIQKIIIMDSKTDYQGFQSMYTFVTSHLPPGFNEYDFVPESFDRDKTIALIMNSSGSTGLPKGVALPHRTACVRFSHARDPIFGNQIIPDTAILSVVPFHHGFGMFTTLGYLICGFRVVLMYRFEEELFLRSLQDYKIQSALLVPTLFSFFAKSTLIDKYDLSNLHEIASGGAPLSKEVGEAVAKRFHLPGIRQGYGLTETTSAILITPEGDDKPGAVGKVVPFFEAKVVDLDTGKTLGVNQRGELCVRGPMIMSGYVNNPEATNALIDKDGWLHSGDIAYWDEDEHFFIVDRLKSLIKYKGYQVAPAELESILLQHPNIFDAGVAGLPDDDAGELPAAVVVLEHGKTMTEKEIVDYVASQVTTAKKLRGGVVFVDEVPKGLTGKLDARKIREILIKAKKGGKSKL
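Purified P. pyralis luciferase (10nM final) with 10uM D-luciferin and 10uM ATP (Km levels) in 50mM Tris acetate pH 7.5, 10mM Mg acetate, 0.01% Tween-20, 0.05% BSA; qHTS 6-point titration, ~60 µM downward; luminescence read.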
NPC1 promoter act – qHTS Assay for NPC1 Promoter Activators | Huh7 NPC1 promoter luciferase reporter, 24 h | Potency, µM (titrated, usually from 9.22 µM), without a hit: at the top dose activation, hits mostly activators | 320,000 compounds, 2.4% hits; note: % of control where 0% means no effect; nearly all actives have a fitted effect of over 60% in size
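Huh7 reporter cells (NPC1 promoter driving luciferase) are dosed with compound for 24 h at 37 °C, 5% CO2; luciferase detection reagent is then added and luminescence measured after 10 min at ambient temperature.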
SMN2 splice enh – qHTS Assay for Enhancers of SMN2 Splice Variant Expression; HEK293 SMN2-luciferase splicing reporter, luminescence, 30-36 h; Potency, µM (doses to about 46.1 µM), for the others: top-dose activity change, positive = activation, most hits filed as activators; 210,000 compounds, 2.8% hits; AID 1458, 2008; note: % of control where 0% means no effect; nearly all actives have a fitted effect of over 55% in size
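HEK293 cells carry an SMN2 […]–luciferase reporter in which exon 7 inclusion puts luciferase in frame. Cells were plated 10-12 h before compound addition, then incubated 30-36 h at 37C. ONE-Glo luminescence was read; sodium butyrate at 4.5 mM final served as control.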
Active calls of the source: *; u = inconclusive; x = not tested or not shown; [ ] = dose if it differs, or a comment. Calls come from the whole dose curve; as a rule, active = well fitted curve in the direction sought with a large enough effect; inconclusive = small, poorly fitted or top-dose-only effect, or another doubt; inactive = no such curve, though single readings can be large; an effect the other way counts as inactive or inconclusive. Potency is the fitted concentration of half-maximal effect.

SMILES	KinaseGlo FLuc	Rab9 promoter act	ELG1 genotoxic	FLuc modulator	NPC1 promoter act	SMN2 splice enh
Cc1ccc(S(=O)(=O)c2cnc(SCC(=O)Nc3ccc4c(c3)OCCO4)[nH]c2=O)cc1	x	x	x	11µM*	x	-3%
CCc1ccc(OCC(=O)Nc2ncn[nH]2)c(Br)c1	x	x	x	1.1µM*	x	u
Cc1cc(NC(=O)CCN2CCC(C(N)=O)CC2)ccc1Br	-7%	1%	-9%	6%	-3%	7%
CCCn1c(SCc2ccc(C(=O)OC)o2)nc2ccccc2c1=O	x	9%	-1%	-2%	2%	x
O=C(CCN1C(=O)S/C(=C\c2ccc(F)cc2)C1=O)Nc1ccc(O)cc1C(=O)O	x	0%	0%	u	-2%	x
COC(=O)c1ccc(COc2ccc(-c3nnn(CC(N)=O)n3)cc2)cc1	1%	-4%	-13%	-1%	3%	15%
O=C(NC1CC1)c1cccc(NC(=O)c2cc(S(=O)(=O)N3CCOCC3)ccc2Cl)c1	x	-2%	1%	0%	5%	x
O=C(Oc1ccccc1C(=O)Nc1ccccc1)c1ccc(Br)c([N+](=O)[O-])c1	0%	15%	13%	15µM*	1%	-6%
Cc1ccc(/C=C/c2nc3ccccc3s2)s1	u	u	0.52µM*	0.3µM*	15%	-18%
O=C1OC[C@@H]2CCCN2C(=O)[C@@H](CC(=O)N(CCO)Cc2ccccc2)C/C=C\CC[C@H]1Cc1ccc(F)cc1	x	x	-2%	x	x	x
CCOC(=O)c1ccc(-n2c(CN3CCOCC3)nc3ccc([N+](=O)[O-])cc3c2=O)cc1	-2%	-1%	-3%	3%	-1%	23%
c1ccc(Nc2ccccc2Nc2ccccn2)nc1	2%	1%	0%	-2%	2%	-10%
O=C(NCc1cccs1)c1cc2ccccc2o1	8%	4%	15%	19µM*	23%	7%
CCOc1ccc(/C=N/NC(=O)c2ccc(Cn3cc(Br)cn3)o2)cc1	-2%	2%	17%	6.7µM*	4%	7%
CN(Cc1c(F)cccc1Cl)C(=O)CNC(=O)c1cccs1	x	u	u	u	4µM*	x
Cc1nn(-c2ccccc2)c(C)c1/C=N/NC(=O)c1cc(-c2ccc(Cl)s2)[nH]n1	-1%	-19%	-8%	11µM*	-25%	-15%
O=C1C2C3C=CC(C2C(=O)N1c1nccs1)C1C(=O)N(c2nccs2)C(=O)C31 (stereo unspecified)	2%	0%	4%	0%	4%	-10%
Cc1ccc(NC(=O)CN(Cc2ccccc2)S(=O)(=O)c2ccc3nc(C)sc3c2)c(C)c1	x	x	x	-8%	x	x
COc1ccccc1N1C(=O)c2ccc(C(=O)Nc3ccc(C(=O)O)cc3)cc2C1=O	x	-3%	1%	27µM*	-3%	x
CNC(=O)c1ccc(-c2ccccc2)s1	-1%	u	u	13µM*	u	7%
C/C(=N\NC(=O)COc1ccccc1)c1ccc(O)cc1	-1%	21%	9%	u	18%	x
CSc1nc2sc(-c3ccccc3)cc2c(=O)n1N	u	0.63µM*	u	u	1.3µM*	2.8µM*
Cc1ccc(-n2nc(C)c3c(C)cc(=O)n(CC(=O)Nc4cc(Cl)ccc4C)c32)cc1	x	x	x	-3%	x	x
O=C(Cn1c(=O)oc2cc(S(=O)(=O)NCc3ccccc3)ccc21)Nc1cccc(F)c1	x	x	x	-12%	x	-2%
O=C(CCS(=O)(=O)c1ccccc1)Nc1nc2cc3c(cc2s1)OCCO3	x	19%	u	7.6µM*	18%	x
SMILES	KinaseGlo FLuc	Rab9 promoter act	ELG1 genotoxic	FLuc modulator	NPC1 promoter act	SMN2 splice enh
CN1CCN(c2nc(-c3cc4ccccc4o3)cs2)CC1	-1%	u	u	4.8µM*	u	13µM*
O=C(NCc1ccco1)c1nc2ccccc2s1	-3%	19%	u	u	3%	u
CCCCN1C2=NCCCN2c2ccccc21	-6%	-1%	0%	-2%	0%	0%
COc1ccc2nc(NC(=O)c3cc(=O)c4cc(C)c(C)cc4o3)sc2c1	x	x	x	-14%	x	0%
CC(=O)Cn1cnc2c(sc3nc(C)cc(C)c32)c1=O	x	24%	u	15µM*	27%	x
CCOc1cc(/C=N/NC(=O)c2cccnc2)ccc1OC(=O)c1ccco1	1%	1%	-1%	-2%	8%	-4%
Cc1c2cnn(CC(=O)O)c(=O)c2c(C)n1Cc1ccccc1	-4%	-1%	6%	8%	2%	0%
O=C(/C=C/Nc1ccc(F)cc1)c1ccc(Oc2ncccn2)cc1	4%	u	0%	u	17%	24%
Cc1ccc(-c2nnn(CC(=O)O)n2)cc1	3%	-11%	3%	-10%	-3%	-15%
Cn1c(=O)[nH]c(=O)c2c1nc(Br)n2C/C=N/NC(N)=S	x	-4%	-1%	1%	-4%	x
Cc1nc(S(=O)(=O)Cc2ccccc2Cl)nc2c1CCC2	-1%	17%	-2%	4%	-5%	4%
Cc1nn(C(C)C(=O)NC2CCCCC2)c(=O)c2c1sc1ccccc12 (stereo unspecified)	x	x	x	9.5µM*	x	x
COCCn1c(=O)[nH]c(=O)c2c1nc(-c1ccc(-c3ccc(Cl)cc3[N+](=O)[O-])o1)n2Cc1ccccc1	-1%	-2%	-13%	-1%	-3%	u
Cc1ccc(NC(=O)CC2CCCC2)c(Br)c1	x	u	u	15µM*	u	x
Cc1ccc2nsnc2c1NC(=O)c1cccc([N+](=O)[O-])c1	-1%	-2%	0%	1%	-1%	-1%
COc1ccc(-c2cc(C(=O)N3CCN(c4ncccn4)CC3)c3ccccc3n2)cc1	x	u	0%	0.67µM*	u	x
Cc1occc1C(=O)N/N=C/C(Br)=C\c1ccccc1	x	0.89µM*	u	2.1µM*	2.5µM*	x
CCCC(=O)Nc1nc2ccc(OCC)cc2s1	4%	2.2µM*	u	11µM*	2.8µM*	22µM*
COc1ccccc1-c1coc2cc(O)ccc2c1=O	-3%	x	x	x	x	u
O=C(CCc1ccccc1)Nc1ccc2c(c1)OCCO2	-1%	1.8µM*	u	6µM*	3.2µM*	13µM*
